Hit rate of the full screen: of about 2,100 compounds, about 940 (45%) were called active. About 48% were inconclusive and are not listed. So high a share suggests a set chosen from earlier hits. The list shows a part of the results. Unmarked numbers belong to inactive results. The call rests on the fitted dose curve; in most records, active means well fitted inhibition curve with a large enough effect; inconclusive means small, poorly fitted or top-dose-only effect; inactive means no such curve, though single readings can be large or run the other way.
assay: Confirmatory qHTS for Inhibitors of ATXN expression; conditions: ATXN2-luciferase reporter cells, luminescence, 24 h; series mostly up to 11.5 µM; activity change, negative = inhibition: at the top concentration; further: nearly all actives have a fitted effect of over 65% in size;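 on activity change, negative = inhibition: 0% = DMSO vehicle wells and -100% = medium-only wells without cells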
Procedure, shortened: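 A titration, incubated 24 h with reporter cells expressing ATXN2-luciferase. Luminescence (SteadyGlo) gives ATXN2 expression, multiplexed GF-AFC fluorescence gives viability; normalised to DMSO and medium-only wells.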
Potency means the concentration at half of the fitted maximal effect.

With `CCCC1CCC(c2ccc(C(=O)NN)cc2)CC1` (stereo not given) as the compound, how does the Potency read?
The Potency was 2820 nM (active).

For `Cc1cc(C)cc(NC(=O)/C(C#N)=C/c2cn(CC(=O)NCc3ccco3)c3ccccc23)c1`, which Potency is on record?
The Potency was 1780 nM (active).

Which Potency does the source give for `COc1cccc2c1C(=O)c1c(O)c3c(c(O)c1C2=O)C[C@](O)(C(C)=O)C[C@H]3O[C@@H]1C[C@@H](N)[C@@H](O)[C@@H](C)O1` here?
Its Potency is 282 nM (active).

Which Potency does the source give for `N#C/C(=C\c1ccc([N+](=O)[O-])o1)c1nc2ccccc2[nH]1` here?
Its Potency is 3550 nM (active).

With `CCC(=O)NC(c1cc(Cl)c2cccnc2c1O)C(C)C` (stereo not given) as the compound, how does the Potency read?
The Potency was 2820 nM (active).

Which Potency does the source give for `O=S(=O)(c1ccc(F)cc1)c1snnc1-c1ccccc1` here?
The Potency was 15800 nM (active).

With `NS(=O)(=O)c1ccc(N2N=C(c3ccccc3)CC2c2ccc(F)cc2)cc1` (stereo not given) as the compound, how does the “activity change, negative = inhibition” value read?
The value was -25.9%.

For `Nc1nc(N)c2cc(Sc3ccc4ccccc4c3)ccc2n1`, which Potency is on record?
The Potency was 28200 nM (active).

Which “activity change, negative = inhibition” value does the source give for `FC(F)(F)c1cc(-c2ccccn2)nc2cc(-c3ccccc3)nn12` here?
Its value is -7.24% [at 57.5 µM].

Which Potency does the source give for `CCOC(=O)c1c2ccc(OCC(=O)N/N=C/c3ccc(C)cc3)cc2n2ccccc12` here?
The Potency was 11200 nM (active).

Which Potency does the source give for `Cc1ccc(OCC(=O)N2CCN(c3nnc(-c4ccc(C)cc4)c4ccccc34)CC2)cc1` here?
Its Potency is 3160 nM (active).

Which Potency does the source give for `COc1ccccc1N1CCN(Cc2cc(Br)c(O)c3ncccc23)CC1` here?
Its Potency is 3550 nM (active).

With `CCCCC(=O)OCC(=O)C1(O)Cc2c(O)c3c(c(O)c2C(OC2CC(NC(=O)C(F)(F)F)C(O)C(C)O2)C1)C(=O)c1c(OC)cccc1C3=O` (stereo not given) as the compound, how does the Potency read?
Its Potency is 2510 nM (active).

For `CC(=O)NC(c1cc(Cl)c2cccnc2c1O)C(C)C` (stereo not given), which Potency is on record?
The Potency was 794 nM (active).

For `Cc1csc(NC(=O)COCC(=O)O)c1-c1nc2ccccc2s1`, which Potency is on record?
Its Potency is 15800 nM (active).

Which “activity change, negative = inhibition” value does the source give for `COC1=CC(=O)C=C(OC)C1(O)CC(C)=O` here?
The value was -9.18% [at 57.5 µM].

For `COc1ccccc1N1CCN(Cc2ccc(O)c3ncccc23)CC1`, which Potency is on record?
Its Potency is 562 nM (active).

For `c1ccc(-c2cccc(-c3ccccn3)n2)nc1`, which Potency is on record?
Its Potency is 112 nM (active).

Which Potency does the source give for `Oc1[nH]c2ccc(Br)cc2c1N=NC(=S)N1CCOCC1` here?
Its Potency is 631 nM (active).

With `CC(=O)NC(C)c1cc(Cl)c2cccnc2c1O` (stereo not given) as the compound, how does the Potency read?
The Potency was 3980 nM (active).

With `Cc1ccc(/C=C2/SC(=S)N(CCCC(=O)Nc3ccc(O)cc3)C2=O)cc1` as the compound, how does the Potency read?
The Potency was 1410 nM (active).

Which Potency does the source give for `Cc1ccc(/C=C2\SC(=S)N(CCCC(=O)Nc3nccs3)C2=O)cc1` here?
The Potency was 7080 nM (active).

With `COc1cccc(C2CC(c3c(-c4ccccc4)c4cc(Cl)ccc4[nH]c3=O)=NN2S(C)(=O)=O)c1OC` (stereo not given) as the compound, how does the Potency read?
Its Potency is 2820 nM (active).

With `Cc1ccc(/C=C2/SC(=S)N(CCCC(=O)Nc3cc([N+](=O)[O-])ccc3O)C2=O)cc1` as the compound, how does the Potency read?
Its Potency is 31600 nM (active).

For `Cc1cc(=O)[nH]c(N=N/C(=N/Nc2ccccc2C)c2ccccc2)n1`, which Potency is on record?
Its Potency is 1580 nM (active).

For `CC(C)(C)S(=O)(=O)/C(C#N)=N/Nc1ccc(Cl)cc1`, which Potency is on record?
The Potency was 20000 nM (active).

With `O=C(CN1CCOCC1)N/N=C/c1c(O)ccc2ccccc12` as the compound, how does the Potency read?
The Potency was 7080 nM (active).

For `O=C1c2ccccc2NC(c2ccc(-c3cccc([N+](=O)[O-])c3)o2)N1O` (stereo not given), which Potency is on record?
The Potency was 15800 nM (active).

Which Potency does the source give for `Cc1ccc(/C=C2\SC(=S)N(CCCC(=O)Nc3cccnc3)C2=O)cc1` here?
The Potency was 2240 nM (active).

For `O=C(CN1CCCC1)N/N=C/c1c(O)ccc2ccccc12`, which Potency is on record?
The Potency was 1780 nM (active).

Which Potency does the source give for `COc1ccccc1C(CCNCc1ccccc1)c1ccc(OC(C)C)cc1` (stereo not given) here?
The Potency was 3980 nM (active).

Which Potency does the source give for `Clc1ccc(SCc2cc(N3CCOCC3)nc(-c3ccccn3)n2)cc1` here?
The Potency was 5010 nM (active).

Which “activity change, negative = inhibition” value does the source give for `COc1ccc(N2C3=C(CC4=C2CC(C)(C)CC4=O)C(=O)CC(C)(C)C3)cc1` here?
Its value is 0.241%.

Which Potency does the source give for `COc1ccc(-c2oc3c(OC)c(OC)c(OC)c(O)c3c(=O)c2OC)cc1OC` here?
Its Potency is 10000 nM (active).

Which Potency does the source give for `Cc1ccc(/C=C2\SC(=S)N(CCCC(=O)Nc3ccccc3C(=O)O)C2=O)cc1` here?
Its Potency is 2240 nM (active).

Which “activity change, negative = inhibition” value does the source give for `Cc1ccc(/C=C2\SC(=S)N(CCCC(=O)Nc3ccc(O)cc3)C2=O)cc1` here?
Its value is -17.4%.

Which “activity change, negative = inhibition” value does the source give for `NS(=O)(=O)c1ccc(CCNC(=O)COC(=O)/C=C/c2cc(Br)ccc2F)cc1` here?
Its value is -3.85%.

With `COc1ccc(CNCCC(c2ccc(OC(C)C)cc2)c2ccccc2OC)cc1` (stereo not given) as the compound, how does the Potency read?
The Potency was 3160 nM (active).

Which “activity change, negative = inhibition” value does the source give for `COc1cccc(OC)c1C(=O)OCC(=O)NC(=O)NCc1ccccc1` here?
Its value is 6.51%.

With `COc1cccc2c1C(=N)c1c(O)c3c(c(O)c1C2=O)CC(O)(C(C)=O)CC3OC1CC(N)C(O)C(C)O1` (stereo not given) as the compound, how does the Potency read?
Its Potency is 224 nM (active).

Which Potency does the source give for `CCOC(=O)c1cnc(-n2nc(C)cc2C)nc1NNc1cc(C)nc(-c2ccccc2)n1` here?
The Potency was 3550 nM (active).

Which Potency does the source give for `CCC(=O)NC(C)c1cc(Cl)c2cccnc2c1O` (stereo not given) here?
The Potency was 1780 nM (active).

Which “activity change, negative = inhibition” value does the source give for `Cc1sc2nc(CN3CCCC3)nc(N3CCC(C(N)=O)CC3)c2c1C` here?
The value was -14.9% [at 57.5 µM].

For `Cc1ccc(/C=C2\SC(=S)N(CCCC(=O)NC3CCCC3)C2=O)cc1`, which Potency is on record?
Its Potency is 1410 nM (active).

For `CO[C@@]12[C@@H]3N[C@@H]3CN1C1=C(C(=O)C(N)=C(C)C1=O)[C@@H]2COC(N)=O`, which “activity change, negative = inhibition” value is on record?
Its value is 6.61%.

Source: PubChem BioAssay AID1745848 (National Center for Advancing Translational Sciences (NCATS), 2022)
